From the supplement of paper PMC6555819

Legend:
Test in all cases: PBM binding z-score (relative to random genomic background probes); higher = stronger binding; sequences stand for … in GC…GCGATTGACAGCGTAGAATGAAGG
[1] = system: FXR:RXRa (NR concentration 270 nM, RXRa partner concentration 90 nM)
Procedure, shortened: (§1)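 Binding buffer was PBS pH 7.4 with 2% milk, 0.02% Triton X-100, 1 mM DTT, 0.2 mg/mL BSA and 0.4 mg/ml salmon testes DNA. In it, ligand-free nuclear receptor dimers were incubated 1 h on custom Agilent 4×180K protein-binding microarrays carrying double-stranded probes. Antibodies against each partner (one per run) detected binding, and z-scores were calculated against random background probes after regression normalization of scanned fluorescence.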

[2] = system: LXRa:RXRa (NR concentration 270 nM, RXRa partner concentration 90 nM)
Procedure, shortened: as §1

[3] = system: LXRa homodimer (NR concentration 270 nM)
Procedure, shortened: as §1

[4] = system: LXRb:RXRa (NR concentration 270 nM, RXRa partner concentration 90 nM)
Procedure, shortened: as §1

[5] = system: LXRb homodimer (NR concentration 270 nM)
Procedure, shortened: as §1

[6] = system: PPARa:RXRa (NR concentration 270 nM, RXRa partner concentration 90 nM)
Procedure, shortened: as §1

[7] = system: PPARg:RXRa (NR concentration 180 nM, RXRa partner concentration 90 nM)
Procedure, shortened: as §1

[8] = system: PPARg:RXRa 270nM:90nM, anti-RXR (NR concentration 270 nM, RXRa partner concentration 90 nM)
Procedure, shortened: as §1

[9] = system: PPARg:RXRa 30nM:10nM, anti-RXR (NR concentration 30 nM, RXRa partner concentration 10 nM)
Procedure, shortened: as §1

[10] = system: PPARg:RXRa 90nM:30nM, anti-RXR (NR concentration 90 nM, RXRa partner concentration 30 nM)
Procedure, shortened: as §1

TTACCATGGTGAGCTGAGGTCGTTGATCCAACTC
PBM binding z-score [1]: 0.322
PBM binding z-score [2]: 0.0093
PBM binding z-score [3]: -0.568
PBM binding z-score [4]: 0.111
PBM binding z-score [5]: -1.05
PBM binding z-score [6]: 0.702
PBM binding z-score [7]: -0.38
PBM binding z-score [8]: -0.0543
PBM binding z-score [9]: -0.214
PBM binding z-score [10]: -0.294

TCATATAGGTAAATACTAGGTGAAAGTCCGATCT
PBM binding z-score [1]: 1.19
PBM binding z-score [2]: 1.08
PBM binding z-score [3]: 0.534
PBM binding z-score [4]: 0.889
PBM binding z-score [5]: 0.276
PBM binding z-score [6]: 2.16
PBM binding z-score [7]: 2.46
PBM binding z-score [8]: 3.26
PBM binding z-score [9]: 4.4
PBM binding z-score [10]: 3.92

ATATGTAGGTTACATCCGGGTCACTCAGGCTATG
PBM binding z-score [1]: 2.08
PBM binding z-score [2]: 3.86
PBM binding z-score [3]: 1.09
PBM binding z-score [4]: 2.75
PBM binding z-score [5]: 0.682
PBM binding z-score [6]: 4.31
PBM binding z-score [7]: 6.07
PBM binding z-score [8]: 5.17
PBM binding z-score [9]: 2.68
PBM binding z-score [10]: 4.31

ATATGTAGGTTACATCAGGGTCATTCAGGCTATG
PBM binding z-score [1]: 3.26
PBM binding z-score [2]: 4.84
PBM binding z-score [3]: 2.29
PBM binding z-score [4]: 3.97
PBM binding z-score [5]: 0.66
PBM binding z-score [6]: 5.17
PBM binding z-score [7]: 6.84
PBM binding z-score [8]: 5.54
PBM binding z-score [9]: 3.17
PBM binding z-score [10]: 4.87

TAGCCTAGGTCATTGGGCCTGTATAGTACGCATC
PBM binding z-score [1]: 4.24
PBM binding z-score [2]: 3.47
PBM binding z-score [3]: 0.96
PBM binding z-score [4]: 2.39
PBM binding z-score [5]: -0.0318
PBM binding z-score [6]: 3.52
PBM binding z-score [7]: 2.18
PBM binding z-score [8]: 2.86
PBM binding z-score [9]: 0.506
PBM binding z-score [10]: 1.59

ATCGAGAGGTCGAAGGTGAGTATACCCACCCGAA
PBM binding z-score [1]: 3.03
PBM binding z-score [2]: 2.43
PBM binding z-score [3]: -0.396
PBM binding z-score [4]: 1.74
PBM binding z-score [5]: -0.284
PBM binding z-score [6]: 4.07
PBM binding z-score [7]: 3.99
PBM binding z-score [8]: 3.99
PBM binding z-score [9]: 1.81
PBM binding z-score [10]: 3.84

CCGACTGGGGCATAAGGTAACCATAAGCCAGCCC
PBM binding z-score [1]: 0.215
PBM binding z-score [2]: 0.187
PBM binding z-score [3]: -0.284
PBM binding z-score [4]: -0.112
PBM binding z-score [5]: -1.47
PBM binding z-score [6]: 1.08
PBM binding z-score [7]: 2.79
PBM binding z-score [8]: 3.22
PBM binding z-score [9]: 1.32
PBM binding z-score [10]: 3.24

GCGTATAGGTAATACAAGGTGAAAGTCCGATTGT
PBM binding z-score [1]: 1.84
PBM binding z-score [2]: 2.57
PBM binding z-score [3]: 0.196
PBM binding z-score [4]: 0.896
PBM binding z-score [5]: -0.616
PBM binding z-score [6]: 1.37
PBM binding z-score [7]: 0.763
PBM binding z-score [8]: 0.855
PBM binding z-score [9]: 0.307
PBM binding z-score [10]: 0.925

CCTTACGGGTCACTGACAGGTTGTAGCATTTGGA
PBM binding z-score [1]: 5.1
PBM binding z-score [2]: 3.61
PBM binding z-score [3]: 0.156
PBM binding z-score [4]: 3.17
PBM binding z-score [5]: -0.356
PBM binding z-score [6]: 4.93
PBM binding z-score [7]: 4.26
PBM binding z-score [8]: 4.06
PBM binding z-score [9]: 0.971
PBM binding z-score [10]: 2.97

ATACTAAGGTGATCGTGAGGTCGTTGATACTAAC
PBM binding z-score [1]: 2.4
PBM binding z-score [2]: 2
PBM binding z-score [3]: 0.85
PBM binding z-score [4]: 1.55
PBM binding z-score [5]: 0.314
PBM binding z-score [6]: 2.07
PBM binding z-score [7]: 0.615
PBM binding z-score [8]: 0.774
PBM binding z-score [9]: 0.762
PBM binding z-score [10]: 0.566

TCTAGCAGGCCAGAGGGTCACTAAAGAGGTACGG
PBM binding z-score [1]: 0.744
PBM binding z-score [2]: 0.827
PBM binding z-score [3]: -0.521
PBM binding z-score [4]: 0.924
PBM binding z-score [5]: -1.08
PBM binding z-score [6]: 2.12
PBM binding z-score [7]: 1.48
PBM binding z-score [8]: 2.66
PBM binding z-score [9]: 1.97
PBM binding z-score [10]: 2.41

GCTTGTAGATCAAGATTAAGAAAGACTAAGCTAA
PBM binding z-score [1]: -0.857
PBM binding z-score [2]: -0.792
PBM binding z-score [3]: -0.561
PBM binding z-score [4]: -0.525
PBM binding z-score [5]: -0.737
PBM binding z-score [6]: -0.32
PBM binding z-score [7]: 0.226
PBM binding z-score [8]: -0.333
PBM binding z-score [9]: -0.252
PBM binding z-score [10]: -0.334
